Assay outcomes from PubChem.
HCV inhibitor – qHTS Assay for Inhibitors of Hepatitis C Virus (HCV); Huh7.5.1 HCVcc-Cre infection, luciferase reporter, 44 h; Potency, µM (series often up to 41.8 µM), without a hit: at the highest dose activity change, negative = inhibition, hits mostly inhibitors; hit rate 3.4% among 340,000; also: potency is read from the fitted curve at half-maximal effect
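A cell-based infection assay in which seeded cells (1,000 per well) receive test compound after 4 h, are inoculated with HCVcc-Cre at approximately 0.5 moi, and are incubated 44 h before luminescence detection.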
Giardia FBPA inh – qHTS Assay for Inhibitors of Fructose-1,6-bisphosphate Aldolase from Giardia Lamblia | Potency, µM (series often up to 59.6 µM), for the others: at the highest dose activity, negative = inhibition, usual class: inhibitors | hit rate 0.71% among 290,000 | purified Giardia FBPA | AID 2451, 2010; also: potency is read from the fitted curve at half-maximal effect; nearly all actives have a fitted effect of over 55% in size
Target sequence (A8B2U2 whole entry, looked up): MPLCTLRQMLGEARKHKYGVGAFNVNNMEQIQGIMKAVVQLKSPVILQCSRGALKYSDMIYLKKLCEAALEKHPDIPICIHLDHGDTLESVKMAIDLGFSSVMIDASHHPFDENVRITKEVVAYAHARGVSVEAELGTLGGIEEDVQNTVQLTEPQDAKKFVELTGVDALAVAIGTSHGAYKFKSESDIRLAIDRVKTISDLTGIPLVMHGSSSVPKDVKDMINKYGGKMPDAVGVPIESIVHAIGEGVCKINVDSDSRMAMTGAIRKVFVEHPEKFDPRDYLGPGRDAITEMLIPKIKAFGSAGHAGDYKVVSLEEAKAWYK
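40 nM FBPA preincubated 10 min at RT with compound (up to 57.5 uM final), then substrate plus GAPDH/TPI/NAD/arsenate coupling and diaphorase/resazurin added. Fluorescence read after 20 min at RT, 525/598 nm.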
LASV entry inh – qHTS for Inhibitors of binding or entry into cells for Lassa Virus; hit rate 1.2% among 300,000; Potency, µM (doses to about 37.9 µM), without a hit: at the highest dose activity change, negative = inhibition, most hits filed as inhibitors; Lassa virus pseudotype entry inhibition, cell reporter; calls by dose curve; tested in HEK293 cells; also: potency is read from the fitted curve at half-maximal effect; nearly all actives have a fitted effect of over 50% in size
Marburg entry inh – qHTS for inhibitors of binding or entry into cells for Marburg Virus | Potency, µM (highest dose often 37.8 µM), for inactives: at the highest dose activity change, negative = inhibition, hits mostly inhibitors | AID 540276, 2011 | Marburg virus pseudotyped entry inhibition, cell reporter | hit rate 1.8% among 300,000; calls by dose curve; tested in HEK293 cells; also: potency is read from the fitted curve at half-maximal effect
HCMV inh – qHTS Assay for inhibitors of the human cytomegalovirus (HCMV) | HFF cells, HCMV-luciferase reporter, 72 h; stronger effect = lower value | activity change, negative = inhibition, % at 57.5 µM | hit rate 4.5% among 410,000 | AID 1259415, 2018; in the data active = activity change below about -60%; inconclusive = no clear call, values can overlap the other calls; inactive = above about -39%
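After 16 h attachment at 37C, HFF cells received test compound and HCMV-luciferase (1 PFU/cell); reporter luminescence read 72 h later, data normalized against buffer-only and known inhibitor Salinomycin.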
FMDV antiviral – High Throughput Screening for Foot and Mouth Disease Virus Antivirals; Potency, µM (series often up to 57.9 µM), inactives show top-dose activity change, negative = inhibition, usual class: inhibitors; hit rate 1.2% among 410,000; FMDV antiviral cell-based qHTS; calls by dose curve; tested in HEK293T cells; also: read-out not given here; potency is read from the fitted curve at half-maximal effect; nearly all actives have a fitted effect of over 45% in size
An asterisk follows results filed as active; ? = inconclusive; · = no result shown; [ ] = remark or other dose. Compounds with a hit are over-represented: about 8.3% of the library has one in this group of screens. Unless noted, calls follow the shape of the dose curve; as a rule, active = well fitted curve in the direction sought with a large enough effect; inconclusive = small, poorly fitted or top-dose-only effect, or another doubt; inactive = no such curve, though single readings can be large; an effect the other way counts as inactive or inconclusive. % is scaled to controls: 0 for no effect and ±100 for the full control effect.

SMILES	HCV inhibitor	Giardia FBPA inh	LASV entry inh	Marburg entry inh	HCMV inh	FMDV antiviral
CC(C)Oc1ccc(C(=O)Nc2ccc(N3CCN(C(=O)c4ccco4)CC3)cc2)cc1	-11.4%	3.9%	?	-1.7%[46.1 µM]	-39.1	17.6%
CN(C)CCCNC(=O)/C(=C\c1ccc(-c2ccc(Br)cc2)o1)NC(=O)c1ccccc1	?	2.4%	?	?	?	?
Cc1csc(CNc2ncnc3ccc(-c4cccnc4)cc23)c1	·	·	·	·	-15.0	-27.5%
COCCn1c(-c2cccc([N+](=O)[O-])c2)nc2c1c(=O)[nH]c(=O)n2Cc1ccccc1	-19.5%	-1.7%	?	?	-87.3*	-13.7%
O=[N+]([O-])c1cnccc1-n1nnc2ccccc21	·	·	·	·	-63.5*	?
CCOC(=O)N1CCc2c(sc3c2c(=O)n(-c2ccccc2C(F)(F)F)c(=O)n3Cc2ccccc2C)C1	·	·	-7.9%[46.1 µM]	-2.5%[46.1 µM]	-100.7*	0.0%
COc1ccc2[nH]cc(CCNc3ncncc3-c3ccoc3)c2c1	·	-15.5%	·	·	·	?
OCCN1CCN(CC/C=C2/c3ccccc3Sc3ccc(C(F)(F)F)cc32)CC1	0.891µM*	?	5.8µM*	8.91µM*	-29.7	-23.2%
CCSc1nnc(NC(=O)C(C)Sc2nc3ccccc3[nH]2)s1 (centres undefined)	11.7%	-1.2%	28.8%	14.0%	-103.2*	-16.7%
Cc1ccc(S(=O)(=O)N2CCCCC2)cc1C(=O)OCC(=O)N1c2ccccc2NC(=O)C1(C)C	11.2µM*	·	12.6%[46.1 µM]	?	-16.9	-21.4%
C[C@H]1CCCC=CC2C[C@H](O)C[C@@H]2[C@H](O)C=CC(=O)O1 (some centres undefined)	·	·	·	·	·	-18.8%
O=C(c1ccncc1)N1CCC2(CCCN(c3cccc(-c4ccccc4)c3)C2)CC1	·	-5.9%	·	·	·	-8.0%
COc1ccc(-c2coc3c(C)c4oc(=O)c(CCC(=O)O)c(C)c4cc23)cc1	2.51µM*	-7.7%	?	-22.3%	·	-26.6%
CSc1ccc(CN2CCSCC2)cc1	23.2%	?	5.4%	15.0%	-8.3	-1.0%
Cc1nn(-c2ccccc2)c(C)c1CC(=O)NCC1Cc2cc(F)cc(-c3cccnc3)c2O1 (centres undefined)	·	·	·	·	·	-10.8%
CCn1nnc2cc(C(=O)Nc3cc(C)ccc3C)ccc21	·	·	3.3%[46.1 µM]	·	-12.7	-5.1%
Cc1ccc(Cc2nc3ccccc3nc2SCC(=O)NCc2ccccc2Cl)cc1	·	·	2.2%[46.1 µM]	·	17.4	10.7%
COc1ccc(C2CC(=O)N3CN(c4ccc(C)c(Cl)c4)CSC3=C2C#N)cc1OC (centres undefined)	-15.2%	5µM*	·	0.4%	-24.1	-13.5%
Clc1ccc2c(c1)N=C(N1CCNCC1)c1ccccc1N2	·	7.7%	?	?	·	-15.4%
O=C1NC(c2ccccc2)=C(c2nc3ccccc3s2)C(c2ccccc2)N1 (centres undefined)	?	-3.5%	9.2µM*	-21.3%	48.7	?
CCOC(=O)Cn1cnc2c(nnn2-c2ccc(C)cc2)c1=O	5.7%	6.3%	22.3%	-0.3%	-73.5*	0.0%
O=C(O)c1ccc(/C=N/Nc2ccc(F)cc2F)cc1	22.8%	7.1%	2.82µM*	14.1µM*	213.6	-73.6%
Cc1cccc2sc(NNC(=O)c3ccc(S(=O)(=O)N4CCc5ccccc5C4)cc3)nc12	?	?	?	?	-105.3*	?
CCn1cc(C(=O)NCCN(C)C)c(=O)c2cc(F)c(N3CCN(C)CC3)cc21	14.5%	-9.6%	-17.3%	11.2µM*	31.7	1.0%
C/C(=N/NC(=O)CN(c1ccccc1)S(=O)(=O)c1ccccc1)c1ccccc1O	?	-20.5%	·	·	-98.1*	17.4%
SMILES	HCV inhibitor	Giardia FBPA inh	LASV entry inh	Marburg entry inh	HCMV inh	FMDV antiviral
COc1ccc(C2=Nn3c(nnc3-c3ccccc3OC)SC2)cc1OC	?	1.7%	?	?	-96.9*	-18.9%
CC(=O)[C@@]1(O)C(C)CC2C3C=C(C)C4=Cc5c(cnn5-c5ccccc5)C[C@]4(C)C3C(O)C[C@@]21C (some centres undefined)	7.08µM*	-7.2%	?	7.94µM*	?	-18.2%
O=C(COC(=O)c1cc(S(=O)(=O)N2CCOCC2)ccc1F)c1ccccc1	3.9%	·	·	·	96.6	-10.6%
CNS(=O)(=O)c1cc(-c2nn3c(C)nnc3c3ccccc23)ccc1C	·	·	-15.7%[46.1 µM]	·	-61.9*	38.4%
O=C(NCCc1ccccn1)C1CC12CCN(C(=O)c1c(F)cccc1Cl)CC2 (centres undefined)	·	·	·	·	·	5.2%
CC1C/C(=C/c2ccccn2)C(=O)/C(=C/c2ccccn2)C1 (centres undefined)	2.24µM*	-18.7%	3.98µM*	?	·	6.31µM*
CC(/C=C/c1ccco1)=N\NC(=O)CNc1cccc(C)c1	19.9%	-8.3%	·	·	-60.7*	-16.0%
CC(C)CC1c2[nH]c3ccccc3c2CCN1C(=O)c1cnccn1 (centres undefined)	-6.0%	-0.4%	?	2.82µM*	2.0	28.5%
C[C@@H]1C=CCC(=O)N[C@@H](c2ccccc2)[C@H](C)C=CCC(=O)N[C@@H]1c1ccccc1	·	·	?	12.4%[14.2 µM]	·	·
CC(O)(c1cccc(F)c1)c1nc(-c2ccc(S(C)(=O)=O)cc2)cs1 (centres undefined)	·	·	·	·	-2.2	?
CCCCC(=O)NC(c1ccccc1Cl)c1ccc2cccnc2c1O (centres undefined)	2.24µM*	?	·	·	-95.9*	-6.6%
O=C(OCc1cccc(Cl)c1)c1cc(S(=O)(=O)N2CCCCC2)ccc1N1CCOCC1	11.2µM*	-5.7%	?	11.2µM*	-34.7	-26.7%
CN(C)c1ccc(-c2cc(NCc3cccnc3)ncn2)cc1	·	-7.7%	·	·	·	50.7%
c1ccc(-n2nnnc2Sc2ncnc3sc4c(c23)CCCC4)cc1	3.8%	4.2%	?	?	-7.0	28.2µM*
CCOc1ccc(Nc2ncnc3ccc([N+](=O)[O-])cc23)cc1	?	-0.4%	1.6%	-13.3%[46.1 µM]	-68.9*	?
Cc1cccc(S(=O)(=O)c2c(N)n(/N=C/c3cccnc3)c3nc4ccccc4nc23)c1	?	13.6%	-27.5%	?	?	·
Cc1cc(CN2CCCC(C(=O)Nc3cccc(-n4cccn4)c3)C2)cc(C)c1O (centres undefined)	12.6µM*	-5.0%	·	·	-30.9	?
CCOC(=O)c1cc(-c2ccccc2)sc1NC(=O)C(C)OC(=O)c1cccnc1OCC (centres undefined)	3.55µM*	1.0%	-21.1%	?	-38.7	-16.3%
Cc1ccc(C(c2cc(Cl)c3cccnc3c2O)N2CCN(C)CC2)cc1 (centres undefined)	?	-4.6%	?	?	·	?
COc1ccc(NC(=O)c2cc(CC(C)C)nc3ccccc23)cc1	?	-7.4%	·	·	-77.2*	15.4%
CCC(=O)N1CCc2cc(S(=O)(=O)NCCC(=O)Nc3ccc(OC)c(OC)c3)ccc21	·	·	22.1%[46.1 µM]	1.4%[46.1 µM]	14.4	-3.4%
COc1cccc([C@@H]2Oc3ccc(Br)cc3C[C@H]2O)c1	·	2.1%	·	·	·	·
COC(=O)CCC(=O)OC1(C)C(=O)C2=CN(Cc3ccc(OC)cc3)C(c3ccc(OC)cc3)=CC2=C(Br)C1=O (centres undefined)	-9.7%	?	·	·	2.1	8.4%
